# Assay results reported in PubChem BioAssay (NCI).
# About 83,000 compounds went through this panel and 20% of them were active in at least one assay; those are over-represented in the sample as a whole.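 How to read the values: 0–100, growth inhibition (40 = 60% inhibited); 0, no net growth; -100 to 0, cell death (-40 = 40% of starting cells died; -100 = all dead).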 Values without a mark were called inactive. Calls of active or inactive are those of the source. The calls were made as follows: active = growth percent below 10; inactive = the rest.
# Assays:
# Assay in all cases: NCI-60 one-dose screen, 48 h (100 = growth as untreated, 0 = no growth, -100 = all killed)
# NCI-H23 lung = conditions: 10 µM unless noted
# NCI-H226 lung = conditions: 10 µM unless noted
# NCI-H322M lung = conditions: 10 µM unless noted
# HOP-62 NSCLC = conditions: 10 µM unless noted
# HOP-92 NSCLC = conditions: 10 µM unless noted
# 786-0 renal = conditions: 10 µM unless noted
# COLO 205 colon = conditions: 10 µM unless noted
# DU-145 prostate = conditions: 10 µM unless noted
# K-562 leukemia = conditions: 10 µM unless noted
# MALME-3M melanoma = conditions: 10 µM unless noted
# MDA-MB-231 breast = conditions: 10 µM unless noted
# RXF 393 renal = conditions: 10 µM unless noted
# SF-268 CNS = conditions: 10 µM unless noted
# SF-295 CNS = conditions: 10 µM unless noted
# SF-539 CNS = conditions: 10 µM unless noted
# UACC-257 melanoma = conditions: 10 µM unless noted
# M14 melanoma = conditions: 10 µM unless noted
# A549/ATCC NSCLC = conditions: 10 µM unless noted
# NCI-H460 lung = conditions: 10 µM unless noted
# NCI-H522 lung = conditions: 10 µM
Compound,growth (NCI-H23 lung),growth (NCI-H226 lung) [%],growth (NCI-H322M lung),growth (HOP-62 NSCLC) [%],growth (HOP-92 NSCLC),growth (786-0 renal) [%],growth (COLO 205 colon),growth (DU-145 prostate),growth (K-562 leukemia),growth (MALME-3M melanoma),growth (MDA-MB-231 breast),growth (RXF 393 renal),growth (SF-268 CNS) [%],growth (SF-295 CNS),growth (SF-539 CNS),growth (UACC-257 melanoma),growth (M14 melanoma),growth (A549/ATCC NSCLC),growth (NCI-H460 lung),growth (NCI-H522 lung)
CCCCCCCCCCCCCCCCNC(=O)Nc1ccc2ccccc2c1,103%,108,110%,105,74.5%,104,103%,126%,111%,95.4%,98.1%,104%,126,106%,106%,95.5%,94.9%,–,–,–
Cn1cc(NC(=O)Nc2cc(C(=O)O)n(C)c2)cc1C(=O)O,109%,82.1,100%,94.3,–,109,113%,121%,83.1%,89.1%,98.3%,9.73% (active),122,99.4%,103%,106%,108%,102%,–,–
NC(=N\N=C/Cc1ccccc1)/C(N)=N\N=C\Cc1ccccc1,104%,104,117%,–,109%,112,117%,101%,103%,144%,97.7%,121%,94,108%,93%,101%,105%,101%,112%,–
Oc1c(Cl)cc(Cl)c(Cl)c1Cc1c(O)c(Cl)cc(Cl)c1Cl,-0.673% (active),18,-1.98% (active),–,-21.7% (active),12.2,70.3%,28.2%,4.84% (active),-21.1% (active),-13.5% (active),15.1%,17.5,-42.4% (active),21.4%,9.73% (active),16.3%,–,5.9% (active),-3.33% (active)
C/C(=C\CCc1ccsc1)CC/C=C(\C)CCCN1CCSCC1,89.6%,91.3,78.3%,–,73.3%,102,85.6%,96.6%,61.9%,98.4%,85.9%,98.1%,103,82%,89.9%,94.6%,96.2%,67.5%,76.9%,–
c1ccc2c(-c3nc4ccccc4[nH]3)cccc2c1,44.2%,79,64.5%,–,53.3%,55.5,24.6%,33.6%,14.5%,38.1%,41.4%,31%,61.4,61.4%,37.1%,35.7%,3.75% (active),38.6%,15.5%,–
COc1ccc(C(=O)/C=C/c2ccc(C)cc2)cc1OC,78.3%,74.4,74.6%,–,52.5%,85.3,82.8%,11.3%,21.1%,101%,90.7%,–,57.3,101%,70.3%,–,99.2%,36.3%,80.9%,–
Oc1c(Cl)cc(Oc2cc(Cl)c(O)c(CN3CCOCC3)c2)cc1CN1CCOCC1,99.6%,92.7,96%,81.2,–,105,105%,101%,81.4%,105%,96.6%,104%,87.9,99.4%,98.2%,86.4%,105%,78.7%,–,–
CCCCNCCCN(CCCC)CCCNCCCC,104%,97.3,99.5%,–,41.5%,103,100%,114%,102%,104%,90.1%,96.6%,110,94.4%,103%,–,94.2%,–,101%,–
O=C(N/N=C/c1cccc(O)c1O)c1ccccc1,28.2%,17.3,13.9%,–,-4.33% (active),22,5.29% (active),33%,15.6%,20.4%,30.6%,29.7%,18.4,-1.63% (active),6.6% (active),–,15%,6.43% (active),3.29% (active),–
N[C@H](CS)C(=O)O,102%,105,83.8%,101,86.4%,105,120%,121%,107%,91%,114%,–,119,94.4%,89.7%,–,116%,99.5%,–,–
OCCN1CCN(CCCN2c3ccccc3Sc3ccc(C(F)(F)F)cc32)CC1,65.5%,82.7,65%,–,6.66% (active),38.7,-81.9% (active),58.8%,-55.8% (active),-66.6% (active),40.8%,28.2%,41,-43% (active),33.4%,–,-80.9% (active),–,6.79% (active),–
NC(=O)c1cc(Cl)ccc1NC(=O)c1ccccc1-c1ccccc1,39.9%,57.7,30%,39,67.7%,26.6,-14.1% (active),-8.79% (active),11.5%,30.4%,29.4%,–,54.1,8.66% (active),-12.5% (active),68.6%,-24% (active),35.6%,–,–
CCC(C)C1NC(=O)C(CCNCS(=O)(=O)O)NC(=O)C(NC(=O)C(CCNCS(=O)(=O)O)NC(=O)C(NC(=O)C(CCNCS(=O)(=O)O)NC(=O)CCCCC(C)C)C(C)O)CCNC(=O)C(C(C)O)NC(=O)C(CCNCS(=O)(=O)O)NC(=O)C(CCNCS(=O)(=O)O)NC(=O)C(C(C)CC)NC1=O (stereo not given),66.6%,77,70.3%,–,–,93.1,1.57% (active),117%,20.2%,48.9%,51.9%,47.4%,72.9,86.6%,27.3%,84.3%,34.7%,–,48.8%,10.5%
COP(=O)(OC)C(c1ccccc1)(c1ccccc1)c1ccccc1,104%,83.8,95.4%,–,62.8%,93.3,103%,112%,80.7%,103%,90.2%,36.9%,120,60%,95.9%,82.1%,98.7%,74.5%,108%,–
CC[N+](CCCCCCCCCC[N+](CC)(c1ccccn1)c1ccccn1)(c1ccccn1)c1ccccn1,1.17% (active),33.2,-15.8% (active),–,-22.5% (active),34.5,-80% (active),13.6%,-2.68% (active),-10.7% (active),15.9%,46.1%,17.1,-71.2% (active),11%,-19.2% (active),10.3%,1.29% (active),0.887% (active),–
O=C(CN1CCN(c2ccc(Cl)cc2)CC1)N1CCN(c2nnc(-c3ccccc3)c(-c3ccccc3)n2)CC1,34.9%,43.7,80.7%,58.1,39.1%,35.9,33%,62.8%,4.43% (active),76.5%,64.5%,–,58.5,38.4%,50.5%,–,60.1%,-6.5% (active),–,–
